Tau filament bind: binds recombinant human tau filaments | P10636 | recombinant tau filaments, thioflavin S fluorescence, 15 h; filaments grown with octadecylsulfate alongside compound | Potency, µM (highest dose often 57.1 µM), for the others: top-dose activity change, negative = inhibition | actives 2% (n = 71,000);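 also: potency is read from the fitted curve at half-maximal effect; % is scaled to controls: 0 for no effect and ±100 for the full control effect; actives lower thioflavin S fluorescence by blocking filaments or displacing dye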
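ThS-based fibril read: tau 1 uM final, inducer ODS 30 uM final, 37 C for 15 h, ex 450/em 510 nm.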
ALOX15 inhib: inhibitors of human 15-lipoxygenase (ALOX15); P16050; purified 15hLO-1, xylenol orange hydroperoxide absorbance; Potency, µM (doses to about 57.1 µM), inactives show at the highest dose activity change, negative = inhibition, actives largely listed as inhibitors; actives 1.4% (n = 74,000); also: potency is read from the fitted curve at half-maximal effect; % is scaled to controls: 0 for no effect and ±100 for the full control effect; nearly all actives have a fitted effect of over 55% in size
Target sequence (P16050 whole entry, looked up): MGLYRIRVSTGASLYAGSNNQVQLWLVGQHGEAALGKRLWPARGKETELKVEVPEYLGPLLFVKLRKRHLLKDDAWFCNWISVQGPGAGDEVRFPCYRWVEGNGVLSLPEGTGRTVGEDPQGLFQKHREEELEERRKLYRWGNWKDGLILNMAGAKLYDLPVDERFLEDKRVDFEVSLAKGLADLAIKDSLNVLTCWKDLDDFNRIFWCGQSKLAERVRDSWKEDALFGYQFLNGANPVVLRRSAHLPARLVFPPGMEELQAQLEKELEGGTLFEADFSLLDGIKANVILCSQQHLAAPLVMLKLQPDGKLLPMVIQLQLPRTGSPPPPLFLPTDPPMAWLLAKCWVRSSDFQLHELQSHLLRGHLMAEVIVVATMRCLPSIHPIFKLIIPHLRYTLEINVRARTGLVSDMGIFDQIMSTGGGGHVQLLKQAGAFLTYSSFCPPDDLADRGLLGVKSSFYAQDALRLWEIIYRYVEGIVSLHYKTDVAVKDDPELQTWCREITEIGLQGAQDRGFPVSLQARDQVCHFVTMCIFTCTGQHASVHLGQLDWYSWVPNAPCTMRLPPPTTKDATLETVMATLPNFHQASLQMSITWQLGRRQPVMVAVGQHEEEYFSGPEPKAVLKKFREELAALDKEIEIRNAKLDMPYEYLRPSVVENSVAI
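Quantitative HTS in 25 mM Hepes pH 7.5 containing 0.01% Triton X-100: human 15hLO-1 at 40 nM, arachidonic acid at 50 uM, 6 min turnover. Product quantified via ferrous oxidation/xylenol orange, 573:405 nm absorbance ratio.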
Ub-GFP proteasome: inhibits proteasome, raising ubiquitin-GFP reporter fluorescence; Ubiquitin-GFP reporter cells, proteasome inhibition, GFP fluorescence; response scale: untreated = 0%, 10 µM MG-132 = 100%; Potency, µM (doses to about 45.9 µM), inactives show at the highest dose activation (GFP accumulation), hits mostly activators; AID 526; 67,000 tested, under 10 active; active = well fitted activation curve with a large enough effect, not every such curve was filed as active; inconclusive = small, poorly fitted or top-dose-only effect, or another doubt; inactive = no such curve, though single readings can be large or run the other way; also: potency is read from the fitted curve at half-maximal effect
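U2OS cells expressing ubiquitin(G76V)-GFP, seeded overnight in 0.5% FBS medium, then treated 4 hr at 37 C across 46 uM to 2.9 nM. GFP-positive cells counted by laser cytometry (488 ex/515 em); %activity scaled between basal and 10 uM MG-132.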
HBB splice mod: hemoglobin beta splicing modulation; HBB splicing reporter cell assay, activation; EGFP reporter with mutant IVS2-654 intron; response scale: normalised to 500 nM splice-correcting PNA; Potency, µM (highest dose often 46.1 µM), without a hit: at the top dose activation, actives largely listed as activators; actives 0.06% (n = 65,000); AID 925; also: potency is read from the fitted curve at half-maximal effect; 0% is about no effect
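Compounds were applied for 2 days to HeLa EGFP-654 cells, 500/well in Optimem with 2% FCS. The reporter's EGFP is disrupted by mis-splicing of beta-globin intron IVS2-654. Readout: summed well GFP fluorescence from 488 nm laser scanning; reference was 500 nM antisense […] 654 PNA.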
Pol III holo inh: blocks replication by bacterial DNA polymerase III holoenzyme. reconstituted DNA polymerase III holoenzyme replication, biochemical. Potency, µM (highest dose often 57.1 µM), inactives show at the highest dose activity change, negative = inhibition. actives 0.25% (n = 71,000). AID 603; also: potency is read from the fitted curve at half-maximal effect; % is scaled to controls: 0 for no effect and ±100 for the full control effect
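Reconstituted *E. coli* holoenzyme (0.35 nM Pol III, 1 nM beta, 154 nM SSB, 2 nM primase) was preincubated with compound for 15 min at RT. Synthesis on 1.4 nM ssM13Gori ran 35 min, then was stopped with PicoGreen/EDTA and read as dsDNA fluorescence.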
Epigenetic mod: derepresses silenced GFP locus in mouse C127i cells; mouse C127i GFP locus derepression, cytometry, 30 h; Potency, µM (series often up to 46.1 µM), without a hit: at the top dose GFP derepression (activation); actives 0.09% (n = 68,000); AID 597; also: % of control where 0% means no effect
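Read-out is the number of GFP-positive cells, scored as fluorescent objects 20 to 120 um wide, reflecting derepression of a silenced CMV-GFP reporter in murine C127i cells after 30 h compound exposure at 37 C.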
Starred values were filed as active, the others as inactive; u = inconclusive; x = no result shown; ! = not confirmed by another sample; [ ] = another dose, or the depositor's remark. Compounds with a hit are over-represented: about 3.2% of the library has one in this group of screens. Unless noted, calls follow the shape of the dose curve; as a rule, active = well fitted curve in the direction sought with a large enough effect; inconclusive = small, poorly fitted or top-dose-only effect, or another doubt; inactive = no such curve, though single readings can be large; an effect the other way counts as inactive or inconclusive.

SMILES	Tau filament bind	ALOX15 inhib	Ub-GFP proteasome	HBB splice mod	Pol III holo inh	Epigenetic mod
CN(C)c1ccc(C(=C2C=CC(=[N+](C)C)C=C2)c2ccccc2)cc1	0.2µM*!	31.6µM*!	3.8%[9.17 µM]	1.7%[9.22 µM]	-8.6%[11.4 µM]	-3.4%[9.22 µM]
CCN1CCN(C(=O)NC(C(=O)NC2C(=O)N3C(C(=O)O)=C(CSc4nnnn4C)CSC23)c2ccc(O)cc2)C(=O)C1=O (stereo unspecified)	x	-4.2%	x	x	x	x
COC(=O)CCCCC(=O)C1C(=O)CC(C)(C)C(C(=O)OC)C1=O (stereo unspecified)	-0.7%	0.5%	u	-0.9%	-4.3%	1.9%
COc1ccc(OC)c(NC2c3ccccc3C(=O)N2Cc2ccc3c(c2)OCO3)c1 (stereo unspecified)	20µM*	-12.7%	-8.6%	-1.7%	-3.0%	x
Cc1cc(C)c2nc(N3CCCC(C(=O)N4CCC(C(N)=O)CC4)C3)sc2c1 (stereo unspecified)	96.5%	3.1%	9.6%	2.4%	-6.5%	-10.2%
Cc1ccc(Nc2ncc3c(n2)CC(c2ccco2)CC3=O)c(C)c1 (stereo unspecified)	u	20µM*	x	-0.2%[0.369 µM]	-3.5%	-1.6%
Cc1ccc2cc3c(N)c(C(=O)N4CCOCC4)sc3nc2c1	-17.9%	-14.0%	0.0%	x	-10.6%	-2.4%
COc1cc2nc(=S)n3[nH]c(CCn4nc(C)cc4C)nc3c2cc1OC	5.2%	2.6%	-9.4%	-0.9%	-4.4%	10µM*
Oc1ccc(C=Nc2ccc(N3CCOCC3)cc2)c(O)c1	20µM*	u	0.0%	0.4%	-14.6%	2.3%
O=C(O)C1CC2(C1)CC(C(=O)O)C2 (stereo unspecified)	8.1%[11.4 µM]	6.8%[11.4 µM]	-4.0%[9.17 µM]	2.0%[9.22 µM]	-10.1%[11.4 µM]	-1.3%[9.22 µM]
CCC(=O)Nc1cc(OC)c(NC(=O)c2ccccc2)cc1OC	12.6µM*	-2.2%	-3.8%	-0.9%	-4.6%	-1.7%
N#Cc1c(-c2ccco2)cc(-c2ccccn2)nc1N	-10.9%	-0.4%	-6.7%	-1.0%	-3.4%	7.3%
S=C1N[C@H](c2ccccc2)N[C@H](c2ccccc2)S1	5.8%[11.4 µM]	-24.1%[11.4 µM]	-8.2%[9.17 µM]	-0.1%[9.22 µM]	-3.3%[11.4 µM]	13.3%[9.22 µM]
CCCOc1ccccc1-c1nc2n[nH]nc2c(=O)[nH]1	u	15.8µM*!	2.6%	-1.0%[20.6 µM]	-0.9%	0.0%
N#CC(C(=O)NC1CCCCC1)c1nc2ccccc2nc1N1CCN(c2ccc(F)cc2)CC1 (stereo unspecified)	383.9%	11.4%	u	u	4.6%	u
O=C1c2ccccc2C(Nc2ccc3c(c2)OCO3)N1Cc1ccco1 (stereo unspecified)	12.6µM*	u	-1.7%	-0.5%	2.2%	-3.8%
CN(C)c1ccc(/C=N\NC(=O)c2cnc3ccccc3c2)cc1	-8.7%[11.4 µM]	0.0%[11.4 µM]	-10.3%[9.17 µM]	0.6%[9.22 µM]	6.8%[11.4 µM]	5.6%[9.22 µM]
Cc1cc(C)c2c(SCc3ccc(Cl)cc3Cl)nc(N)nc2n1	-1.6%[11.4 µM]	16.2%[11.4 µM]	0.0%[9.17 µM]	-1.0%[9.22 µM]	-10.9%[11.4 µM]	5.7%[9.22 µM]
CCOC(=O)C(C)Sc1nc(-c2ccco2)cc(C(F)(F)F)c1C#N (stereo unspecified)	20µM*	-8.2%	5.3%	0.4%[57.5 µM]	-6.6%	0.0%
O=C(c1ccc(F)cc1)C1CCN(CCn2c(=O)[nH]c3ccccc3c2=O)CC1	31.6µM*!	-9.7%[25.6 µM]	-1.1%	-0.3%[20.6 µM]	-7.0%	-1.5%[20.6 µM]
Cc1cccc(OCCCCc2c(C)n[nH]c2C)c1C	15.8µM*	-8.1%	8.7%	-2.0%	-2.2%	0.0%
CN(C)CCN(Cc1ccccc1)S(=O)(=O)c1cccc2cccnc12	-21.1%	-6.1%	-4.4%	0.0%	-1.9%	x
COc1ccc2nc(NC(=O)c3cnccn3)sc2c1	5.01µM*	6.0%	-5.3%	-2.9%	1.5%	-1.7%
CCCCNC(=O)c1ccc2nc(-c3ccco3)c(-c3ccco3)nc2c1	u	5.01µM*	-6.8%	-0.8%	15.8µM*	x

Compound activity as filed in PubChem BioAssay.
